Inhibition data for 20 compounds are collected here from ChEMBL document CHEMBL5606460, “ASAP - DENV-2 NS2B-NS3 protease fluorescence single point” (2024).

Out of some 2,000 compounds screened, about 110 (5.5%) showed an effect of 50% or more. This is one part of a sample in which strong results are shown more often than they occur.

The experiment has as its target Genome polyprotein (dengue virus type 2) (UniProt P29990).
Where [1] appears, read: Thailand/16681/1984, Concentration 25.0 uM, Number of replicates 1.0.

Regarding `CN1CCN(c2ccc(CCNc3ccccc3F)cc2)CC1`, the inhibition is -4.52% (Thailand/16681/1984, Concentration 49.5 uM, Number of replicates 2.0, Standard deviation 1.1725472419342977 %); -3.89% (Thailand/16681/1984, Concentration 99.01 uM, Number of replicates 2.0, Standard deviation 1.0151129155310683 %); -1.99% (Thailand/16681/1984, Concentration 198.0 uM, Number of replicates 2.0, Standard deviation 0.9851713728804441 %).
As to `CNS(=O)(=O)c1ccc(CNCc2ccc(N3CCN(C)CC3)cc2)cc1`, the inhibition runs as follows: (Thailand/16681/1984, Concentration 49.5 uM, Number of replicates 2.0, Standard deviation 0.2679515396874046 %) -1.41%; (Thailand/16681/1984, Concentration 99.01 uM, Number of replicates 2.0, Standard deviation 0.0046358372348345115 %) -0.423%; (Thailand/16681/1984, Concentration 198.0 uM, Number of replicates 2.0, Standard deviation 1.744466130987394 %) 0.949%.
For the compound `CC(C)(C)OC(=O)N1CCOC[C@H]1CNCc1nnc2ccccn12`, the inhibition was -2.66% (Thailand/16681/1984, Concentration 49.5 uM, Number of replicates 2.0, Standard deviation 3.6636813935617547 %); -2.48% (Thailand/16681/1984, Concentration 99.01 uM, Number of replicates 2.0, Standard deviation 2.060655687099608 %); -1.72% (Thailand/16681/1984, Concentration 198.0 uM, Number of replicates 2.0, Standard deviation 3.020799081222525 %).
With `CC(C)Cn1cccc(C(=O)Nc2ccncc2)c1=O`, the inhibition by setting is: (Thailand/16681/1984, Concentration 49.5 uM, Number of replicates 2.0, Standard deviation 1.6949837288603 %) 4.6%; (Thailand/16681/1984, Concentration 99.01 uM, Number of replicates 2.0, Standard deviation 0.80587134576346 %) 8.75%; (Thailand/16681/1984, Concentration 198.0 uM, Number of replicates 2.0, Standard deviation 0.4281674737986559 %) 16%.
`Cc1cc(CO)c2cccc(Cc3ccccc3NC(=O)Cc3csc(Cc4ccccc4)n3)c2n1`: the inhibition runs as follows: (Thailand/16681/1984, Concentration 49.95 uM, Number of replicates 2.0, Standard deviation 1.2441700790071646 %) -0.54%; (Thailand/16681/1984, Concentration 99.9 uM, Number of replicates 2.0, Standard deviation 1.3300226430755788 %) 0.901%.
Regarding `O=Cc1ccc(N2CCC(C(=O)N3CCC(O)(c4ccc(Br)cc4)CC3)CC2)cc1`, under setting [1], the inhibition came to 14.6%.
In the case of `O=Cc1ccc(N2CCC(C(=O)NCc3cccc([N+](=O)[O-])c3)CC2)cc1`, under setting [1], the inhibition came to 11%.
Same read-out and setting: next, `NC(=O)c1ccc(Cl)c(NC(=O)C2CCN(c3ccc(C=O)cc3)CC2)c1`: 13.8%.
For `Cc1cc(CO)c2cccc(Cc3cccc(NC(=O)Cc4cccc(CN)c4)c3)c2n1`, the inhibition runs as follows: (Thailand/16681/1984, Concentration 49.95 uM, Number of replicates 2.0, Standard deviation 1.5571170041089204 %) 9.22%; (Thailand/16681/1984, Concentration 99.9 uM, Number of replicates 2.0, Standard deviation 3.140543082582705 %) 20.8%.
As to `C[C@@H](NC(=O)OCc1ccccc1)C(=O)Nc1cccc(CN)c1`, the inhibition is -7.57% (Thailand/16681/1984, Concentration 49.5 uM, Number of replicates 2.0, Standard deviation 1.8366578313187596 %) and -9.56% (Thailand/16681/1984, Concentration 198.0 uM, Number of replicates 2.0, Standard deviation 1.0835833369227144 %).
Take `NCc1cccc(NC(=O)[C@@H](NC(=O)OCc2ccccc2)C(C2CCC2)C2CCC2)c1`: the inhibition is 0.575% (Thailand/16681/1984, Concentration 49.5 uM, Number of replicates 2.0, Standard deviation 1.0931409988329541 %); 21.9% (Thailand/16681/1984, Concentration 99.01 uM, Number of replicates 2.0, Standard deviation 7.259842534821406 %); 99.8% (Thailand/16681/1984, Concentration 198.0 uM, Number of replicates 2.0, Standard deviation 0.026391345013157583 %).
Turning to `CC(C)C[C@@H](NC(=O)OCc1ccccc1)C(=O)Nc1cccc(CN)c1`, the inhibition is -4.42% (Thailand/16681/1984, Concentration 49.5 uM, Number of replicates 2.0, Standard deviation 3.1792600205617827 %); -3.69% (Thailand/16681/1984, Concentration 99.01 uM, Number of replicates 2.0, Standard deviation 3.3347078817009965 %); -2.71% (Thailand/16681/1984, Concentration 198.0 uM, Number of replicates 2.0, Standard deviation 3.065424880922284 %).
Turning to `CC(C)(C)[C@@H](NC(=O)OCc1ccccc1)C(=O)Nc1cccc(CN)c1`, the inhibition is, setting by setting: (Thailand/16681/1984, Concentration 49.5 uM, Number of replicates 2.0, Standard deviation 1.83793572376561 %) -6.76%; (Thailand/16681/1984, Concentration 99.01 uM, Number of replicates 2.0, Standard deviation 1.8206757463634287 %) -7.66%; (Thailand/16681/1984, Concentration 198.0 uM, Number of replicates 2.0, Standard deviation 1.2664180516369132 %) -8.05%.
As for `NCc1cccc(NC(=O)[C@@H](CO)NC(=O)OCc2ccccc2)c1`, the inhibition was -3.34% (Thailand/16681/1984, Concentration 49.5 uM, Number of replicates 2.0, Standard deviation 0.4735169770341957 %); -3.24% (Thailand/16681/1984, Concentration 99.01 uM, Number of replicates 2.0, Standard deviation 2.1222171442022573 %); -3.94% (Thailand/16681/1984, Concentration 198.0 uM, Number of replicates 2.0, Standard deviation 1.1527028197814282 %).
For `NCc1cccc(NC(=O)[C@@H](NC(=O)OCc2ccccc2)C2CCCCC2)c1`, the inhibition by setting is: (Thailand/16681/1984, Concentration 49.5 uM, Number of replicates 2.0, Standard deviation 3.75421470496627 %) -3.1%; (Thailand/16681/1984, Concentration 99.01 uM, Number of replicates 2.0, Standard deviation 3.4431804249233626 %) -1.76%; (Thailand/16681/1984, Concentration 198.0 uM, Number of replicates 2.0, Standard deviation 6.458747607105988 %) 79.9%.
For the compound `C[C@H](NC(=O)C1CCN(c2ccc(C=O)cc2)CC1)c1ccc(S(C)(=O)=O)cc1`, the inhibition under setting [1] amounted to 12.5%.
For `CCN(C(=O)C1CCN(c2ccc(C=O)cc2)CC1)[C@H]1CCOC(C)(C)C1`, the inhibition under setting [1] came to 13%.
Turning to `NCc1cccc(NC(=O)[C@@H](Cc2cccc(O)c2)NC(=O)OCc2ccccc2)c1`, the inhibition runs as follows: (Thailand/16681/1984, Concentration 49.5 uM, Number of replicates 2.0, Standard deviation 2.8573642237031027 %) -3.63%; (Thailand/16681/1984, Concentration 99.01 uM, Number of replicates 2.0, Standard deviation 1.9175045904819328 %) -3.65%; (Thailand/16681/1984, Concentration 198.0 uM, Number of replicates 2.0, Standard deviation 1.9524208099559948 %) -2.84%.
Turning to `COc1cc(C(=O)N(C)C)nc(N2CCNCC2)n1`, the inhibition is -3.23% (Thailand/16681/1984, Concentration 49.5 uM, Number of replicates 2.0, Standard deviation 4.026406870890022 %); -4.25% (Thailand/16681/1984, Concentration 99.01 uM, Number of replicates 2.0, Standard deviation 2.6098419358385048 %); -2.7% (Thailand/16681/1984, Concentration 198.0 uM, Number of replicates 2.0, Standard deviation 2.250930669275132 %).
With `CC(C)(C)OC(=O)N[C@H](C(=O)Nc1cccc(C(N)=O)c1)c1ccc(OCc2ccccc2)cc1`, the inhibition (Thailand/16681/1984, Concentration 49.5 uM, Number of replicates 2.0, Standard deviation 1.188000805409302 %) came to 2.72%; the inhibition (Thailand/16681/1984, Concentration 99.01 uM, Number of replicates 2.0, Standard deviation 0.11203913598390365 %) came to 5.59%; the inhibition (Thailand/16681/1984, Concentration 198.0 uM, Number of replicates 2.0, Standard deviation 0.9108004769909699 %) was found to be 7.47%.
